For 7 molecules, outcome and AC50 results are on record in PubChem BioAssay (EPA / NIEHS).

Usually AC50 stands for the midpoint of the concentration-response curve, whichever way the signal moves.

SMILES strings stand for the structures. The source made the active and inactive calls. Rule for the calls: active = hit-call score of the fitted dose curve at least 0.9, where 1 is the maximum; inactive = score below 0.9.

Test [1] is described as follows: BSK_hDFCGF_SRB: Viability Assessment in the BioMAP Diversity Plus: hDFCGF Assay (AID 2283061).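 Note: cells exposed to compound for 24 h before the read.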 The following applies: primary human foreskin fibroblasts. The procedure, abridged:
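Readout is SRB absorbance at 560 nm, reflecting total protein in parallel cultures of human foreskin fibroblasts harvested 24 h after chemical dosing. Activity was fitted bidirectionally relative to DMSO.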

Read-out in test [2]: TIMP metallopeptidase inhibitor 1 (TIMP1), TIMP1 (gene 7076)
Put plainly: BSK_hDFCGF_TIMP1: BioMAP Diversity Plus: hDFCGF Assay for TIMP metallopeptidase inhibitor 1 (TIMP1) Biomarker Activity (AID 2283062). The following applies: primary human foreskin fibroblasts; actives raise or lower the signal. In outline: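 Human skin fibroblasts (primary), hDFCGF system; compound exposure 24 h; TIMP-1 by ELISA; bidirectional fit vs DMSO negative control; overt cytotoxicity by SRB in parallel wells.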

Read-out in test [3]: Monokine induced gamma interferon (MIG), CXCL9 (gene 4283)
Put plainly: BSK_hDFCGF_MIG: BioMAP Diversity Plus: hDFCGF Assay for Monokine induced gamma interferon (MIG) Biomarker Activity (AID 2283063). As to conditions: primary human foreskin fibroblasts; actives raise or lower the signal. In outline: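 Chemicals were added to primary human foreskin fibroblast cultures, which were sampled 24 h later. MIG levels were then quantified by ELISA and responses fitted in both directions relative to DMSO.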

Read-out in test [4]: Matrix Metallopeptidase 1 (MMP1), MMP1 (gene 4312)
Description: BSK_hDFCGF_MMP1: BioMAP Diversity Plus: hDFCGF Assay for Matrix Metallopeptidase 1 (MMP1) Biomarker Activity (AID 2283064). The following applies: primary human foreskin fibroblasts; actives raise or lower the signal. In outline: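 MMP1 levels quantified by ELISA 24 h after dosing human dermal fibroblast cultures, with parallel SRB total-protein staining for overt cytotoxicity. Data fitted in both directions against DMSO baseline.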

Read-out in test [5]: Vascular cell adhesion molecule 1 (VCAM1), VCAM1 (gene 7412)
Put plainly: BSK_hDFCGF_VCAM1: BioMAP Diversity Plus: hDFCGF Assay for Vascular cell adhesion molecule 1 (VCAM1) Biomarker Activity (AID 2283065). The following applies: primary human foreskin fibroblasts; actives raise or lower the signal. In outline: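 Human foreskin fibroblast primary cells, chemical exposure 24 h; VCAM-1 by ELISA; bidirectional fit, DMSO = negative control/baseline.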

Read-out in test [6]: Intercellular Adhesion Molecule 1 (ICAM1), ICAM1 (gene 3383)
Put plainly: BSK_KF3CT_ICAM1: BioMAP Diversity Plus: KF3CT Assay for Intercellular Adhesion Molecule 1 (ICAM1) Biomarker Activity (AID 2283067). As to conditions: primary human keratinocytes with fibroblasts; actives raise or lower the signal. The procedure, abridged:
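ICAM-1 levels are measured by ELISA 24 h after dosing a primary human co-culture of keratinocytes and foreskin fibroblasts. Activity in either direction is fitted relative to DMSO vehicle.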

Read-out in test [7]: Interferon-gamma inducible Protein 10 (IP10), CXCL10 (gene 3627)
Put plainly: BSK_KF3CT_IP10: BioMAP Diversity Plus: KF3CT Assay for Interferon-gamma inducible Protein 10 (IP10) Biomarker Activity (AID 2283068). The following applies: primary human keratinocytes with fibroblasts; actives raise or lower the signal. The procedure, abridged: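 Signal is secreted/surface IP-10 by ELISA in a human primary skin co-culture of keratinocytes and foreskin fibroblasts, taken 24 h post-dosing; DMSO served as negative control.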

Test [8] is described as follows: BSK_KF3CT_SRB: Viability Assessment in the BioMAP Diversity Plus: KF3CT Assay (AID 2283069).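 Note: read 24 h after compound addition.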 The following applies: primary human keratinocytes with fibroblasts. In outline:
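Cytotoxicity was gauged by SRB staining (0.1% SRB, 10% TCA fixation, 560 nm) of parallel cultures at 24 h. The cells were primary human skin keratinocytes co-cultured with fibroblasts, and activity was fitted in both directions against DMSO.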

Read-out in test [9]: Interleukin-1 alpha (IL1a), IL1A (gene 3552)
Description: BSK_KF3CT_IL1a: BioMAP Diversity Plus: KF3CT Assay for Interleukin-1 alpha (IL1a) Biomarker Activity (AID 2283070). As to conditions: primary human keratinocytes with fibroblasts; actives raise or lower the signal. The procedure, abridged: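 IL-1a was detected by ELISA 24 h after chemical treatment of a co-culture of human skin keratinocytes and foreskin fibroblasts. Gain or loss of signal was fitted against the DMSO baseline.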

Read-out in test [10]: TIMP metallopeptidase inhibitor 2 (TIMP2), TIMP2 (gene 7077)
Description: BSK_KF3CT_TIMP2: BioMAP Diversity Plus: KF3CT Assay for TIMP metallopeptidase inhibitor 2 (TIMP2) Biomarker Activity (AID 2283071). The following applies: primary human keratinocytes with fibroblasts; actives raise or lower the signal. In outline:
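TIMP-2 measured by ELISA at 24 h in human keratinocyte/fibroblast primary co-cultures exposed to chemicals. Both increases and decreases were fitted against DMSO. Parallel cultures were stained with SRB for total protein as an overt-cytotoxicity check.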

Read-out in test [11]: Transforming growth factor beta 1 (TGFb1), TGFB1 (gene 7040)
Description: BSK_KF3CT_TGFb1: BioMAP Diversity Plus: KF3CT Assay for Transforming growth factor beta 1 (TGFb1) Biomarker Activity (AID 2283072). As to conditions: primary human keratinocytes with fibroblasts; actives raise or lower the signal. In outline:
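ELISA quantifies TGF-b1 at 24 h post-dose in a primary human skin co-culture of keratinocytes and fibroblasts, with gain or loss judged against DMSO. Parallel SRB total-protein staining flags overt cytotoxicity.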

Read-out in test [12]: C-C motif chemokine 2 (Homo sapiens) (UniProt P13500)
Put plainly: BSK_KF3CT_MCP1: BioMAP Diversity Plus: KF3CT Assay for Monocyte Chemoattractant Protein 1 (MCP1/CCL2) Biomarker Activity (AID 2283073). The following applies: primary human keratinocytes with fibroblasts; actives raise or lower the signal. In outline: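 ELISA readout of MCP-1 after 24 h chemical dosing of a human skin primary co-culture of keratinocytes and foreskin fibroblasts. Activity was fitted in both directions against DMSO.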

Read-out in test [13]: Matrix Metallopeptidase 9 (MMP9), MMP9 (gene 4318)
Description: BSK_KF3CT_MMP9: BioMAP Diversity Plus: KF3CT Assay for Matrix Metallopeptidase 9 (MMP9) Biomarker Activity (AID 2283074). The following applies: primary human keratinocytes with fibroblasts; actives raise or lower the signal. In outline:
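MMP-9 quantified by ELISA after 24 h chemical treatment of primary human skin keratinocyte/fibroblast co-cultures; gain or loss fitted against DMSO, with parallel SRB staining (0.1% SRB, 560 nm) for overt cytotoxicity.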

Read-out in test [14]: urokinase plasminogen activator (uPA), PLAU (gene 5328)
Description: BSK_KF3CT_uPA: BioMAP Diversity Plus: KF3CT Assay for urokinase plasminogen activator (uPA) Biomarker Activity (AID 2283075). The following applies: primary human keratinocytes with fibroblasts; actives raise or lower the signal. The procedure, abridged: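 ELISA read-out of uPA 24 h after dosing human skin keratinocytes co-cultured with foreskin fibroblasts. Signal change fitted both ways relative to DMSO; sulforhodamine B on parallel cultures marks overt cytotoxicity.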

Read-out in test [15]: E-selectin (Homo sapiens) (UniProt P16581)
Put plainly: BSK_LPS_Eselectin: BioMAP Diversity Plus: LPS Assay for Eselectin Biomarker Activity (AID 2283077). As to conditions: primary human HUVEC with PBMC; actives raise or lower the signal. The procedure, abridged:
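Primary human vascular co-culture (endothelium plus PBMC) was dosed with chemical, then E-selectin quantified by ELISA at 24 h. Endpoint values derive from bidirectional curve fitting relative to DMSO.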

Read-out in test [16]: Interleukin-8 (IL8), CXCL8 (gene 3576)
Description: BSK_LPS_IL8: BioMAP Diversity Plus: LPS Assay for Interleukin-8 (IL8) Biomarker Activity (AID 2283078). The following applies: primary human HUVEC with PBMC; actives raise or lower the signal. The procedure, abridged:
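Readout is IL-8 by ELISA, taken 24 h after compounds were added to LPS-stimulated endothelial/PBMC co-cultures. Both increases and decreases relative to DMSO control were scored through bidirectional fitting.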

Test [17] is described as follows: BSK_LPS_SRB: Viability Assessment in the BioMAP Diversity Plus: LPS Assay (AID 2283079).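 Note: total protein by sulforhodamine B absorbance as a cytotoxicity measure; measured one day after compound addition; fitted in both directions against DMSO so loss or gain of signal counts.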 The following applies: primary human HUVEC with PBMC. The procedure, abridged:
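Readout is SRB absorbance at 560 nm (0.1% stain, TCA-fixed parallel cultures) as a total-protein cytotoxicity measure. Cells: primary human umbilical vein endothelium plus peripheral blood mononuclear cells, 24 h after chemical exposure; DMSO served as baseline.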

Read-out in test [18]: Interleukin-1 alpha (IL1a), IL1A (gene 3552)
Description: BSK_LPS_IL1a: BioMAP Diversity Plus: LPS Assay for Interleukin-1 alpha (IL1a) Biomarker Activity (AID 2283080). As to conditions: primary human HUVEC with PBMC; actives raise or lower the signal. The procedure, abridged: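 ELISA read-out of IL-1 alpha from a human primary vascular co-culture (endothelium plus PBMC) under LPS, sampled 24 hours post-dosing. Activity was fitted in both directions relative to DMSO controls.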

Read-out in test [19]: Plasminogen activator inhibitor-1 (PAI1), SERPINE1 (gene 5054)
Description: BSK_hDFCGF_PAI1: BioMAP Diversity Plus: hDFCGF Assay for Plasminogen activator inhibitor-1 (PAI1) Biomarker Activity (AID 2283066). As to conditions: primary human foreskin fibroblasts; actives raise or lower the signal. In outline:
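PAI-1 levels in human dermal foreskin fibroblasts were quantified by ELISA 24 h after dosing, with gain or loss analysed against DMSO. Overt cytotoxicity was checked by sulforhodamine B total-protein staining in parallel cultures.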

Read-out in test [20]: CD40, CD40 (gene 958)
Description: BSK_LPS_CD40: BioMAP Diversity Plus: LPS Assay for CD40 Biomarker Activity (AID 2283076). The following applies: primary human HUVEC with PBMC; actives raise or lower the signal. The procedure, abridged: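 Cells were dosed, incubated 24 h, then assayed for CD40 by ELISA. Gain or loss of signal was analysed relative to DMSO controls. The culture paired human umbilical vein endothelium with peripheral blood mononuclear cells.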

Sequence of E-selectin (Homo sapiens) (P16581 whole entry, looked up): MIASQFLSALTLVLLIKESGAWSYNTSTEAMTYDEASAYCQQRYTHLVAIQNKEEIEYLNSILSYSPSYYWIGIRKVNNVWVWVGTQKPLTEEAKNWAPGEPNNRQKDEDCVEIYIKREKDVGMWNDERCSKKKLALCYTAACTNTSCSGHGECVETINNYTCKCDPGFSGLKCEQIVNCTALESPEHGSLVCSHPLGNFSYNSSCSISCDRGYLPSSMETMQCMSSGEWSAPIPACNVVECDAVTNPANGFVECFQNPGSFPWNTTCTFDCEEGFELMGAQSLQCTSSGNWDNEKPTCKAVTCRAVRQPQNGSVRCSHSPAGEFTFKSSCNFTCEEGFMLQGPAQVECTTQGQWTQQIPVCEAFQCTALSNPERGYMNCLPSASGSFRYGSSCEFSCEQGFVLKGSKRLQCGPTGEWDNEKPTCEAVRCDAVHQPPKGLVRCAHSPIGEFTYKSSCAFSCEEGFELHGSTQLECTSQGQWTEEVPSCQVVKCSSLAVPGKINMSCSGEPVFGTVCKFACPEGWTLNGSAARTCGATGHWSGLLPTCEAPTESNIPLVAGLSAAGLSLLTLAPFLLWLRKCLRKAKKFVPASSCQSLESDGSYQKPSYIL

Consider `Nc1ccc(S(=O)(=O)c2ccc(N)cc2)cc1`, for which the outcome in [1], in test [2], in [3], in test [4], in [5] and in test [6] was inactive. Further, the result in [7], in test [8], in test [9], in [10], in test [11] and in test [12] was inactive. Further, the result in [13], in test [14], in test [15], in test [16], in test [17] and in test [18] was inactive.

With `OC[C@@H](O)[C@@H](O)[C@H](O)[C@H](O)CO`, the outcome in [1], in test [2], in test [3], in test [4], in test [5] and in test [19] was inactive. The outcome in test [6], in [7], in test [9], in test [10], in test [12] and in test [13] was inactive. The outcome in [14], in test [15], in [16], in test [17] and in test [18] was inactive.

For `O=c1[nH]cc(F)c(=O)[nH]1`, the outcome in test [1], in [2], in [3], in [4], in test [5] and in test [19] was inactive. Moreover, the result in test [6], in test [7], in test [9], in test [10], in test [12] and in test [13] was inactive. In addition, the result in [14], in [15], in test [16], in test [17] and in test [18] was inactive.

For the molecule `Cc1cc(=O)[nH]c(=S)[nH]1`, the outcome in test [1], in test [2], in test [3], in [4], in test [5] and in test [19] was inactive. Further, the outcome in [6], in [7], in test [9], in test [10], in test [11] and in [12] was inactive. For the same molecule, the result in test [13], in test [14], in test [15], in [16], in test [17] and in test [18] was inactive.

In the case of `O=C(OCCCCCOC(=O)c1ccccc1)c1ccccc1`, the result in test [1], in [2], in test [3], in test [4], in [5] and in test [19] was inactive. Moreover, the result in test [6], in test [7], in test [9], in test [10], in test [11] and in test [12] was inactive. Also, the result in [13], in test [14], in test [15], in test [16], in [17] and in [18] was inactive.

For `CCNc1cccc(C)c1`, the result in [1], in [2], in [3], in test [4], in test [5] and in test [19] was inactive. The outcome in [6], in [7], in [8], in test [9], in test [12] and in test [13] was inactive. The outcome in test [14], in test [20], in [15], in test [16], in test [17] and in test [18] was inactive.

As for `O=C(O)Cc1ccccc1Nc1c(Cl)cccc1Cl`, the outcome in test [1], in test [2], in test [3], in test [4], in test [5] and in [19] was inactive. In addition, the result in test [6], in test [7], in test [9], in test [11], in [13] and in [14] was inactive. The result in [20], in [15], in [16], in [17] and in [18] was inactive. Also, the half-maximal activity concentration (AC50) in test [12] is 8.68 µM (active).
